PubChem BioAssay AID463212 (Sanford-Burnham Center for Chemical Genomics, 2010)
Out of some 330,000 compounds screened, about 4,400 (1.3%) were called active. Many of the other results were omitted from the sample, so actives are more common in it than they were. Unmarked numbers belong to inactive results.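 How the source made its calls: active means growth inhibition of the mutant yeast at or above 50%; inactive means the rest.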

Assay: growth inhibitors of tim23-1 mutant yeast, primary screen, luminescence, uHTS (AID 463212);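 further: temperature-sensitive mutant grown at 25 °C; plate controls were DMSO-treated mutant yeast for no effect and medium wells lacking yeast for full effect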
Details: S. cerevisiae tim23-1 growth, BacTiter-Glo luminescence, 24 h; at 20 µM; active compounds read high

Q: For `O=C(CNc1cccc(S(=O)(=O)N2CCCCC2)c1)Nc1ccccc1F`, which inhibition is on record?
A: The inhibition was 14.8%.

Q: With `O=C(NOCc1ccccc1)c1cccc([N+](=O)[O-])c1` as the compound, how does the inhibition read?
A: Its inhibition is 40.8%.

Q: Which inhibition does the source give for `Cc1ccsc1C(=O)NNC(=O)COc1ccc(Br)cc1` here?
A: Its inhibition is -6.92%.

Q: With `CN1C(=O)/C(=N/OC(=O)c2ccccc2Br)c2ccccc21` as the compound, how does the inhibition read?
A: The inhibition was 56.2% (active).

Q: Which inhibition does the source give for `O=C(O)C#Cc1cccc2ccccc12` here?
A: The inhibition was 7.2%.

Q: Which inhibition does the source give for `CC(C)Cn1c(N)c(C(=O)NCc2cccs2)c2nc3ccccc3nc21` here?
A: Its inhibition is 59.9% (active).

Q: Which inhibition does the source give for `Nc1nc(SCC(=O)Nc2ccc(Cl)cc2C(F)(F)F)n[nH]1` here?
A: The inhibition was 3.1%.

Q: For `O=C(N/N=C/c1cccc(OCc2ccccc2)c1)c1ccc(Br)o1`, which inhibition is on record?
A: Its inhibition is 47.5%.

Q: Which inhibition does the source give for `CC(=O)NC1CCN(CC(=O)Nc2nccs2)CC1` here?
A: Its inhibition is 8.15%.

Q: For `Cc1cc(NC(=O)c2ccc(F)cc2)ccc1NC(=O)c1ccco1`, which inhibition is on record?
A: The inhibition was 13.5%.

Q: Which inhibition does the source give for `COc1ccc2nc(NC(=O)NC3CCCCC3)sc2c1` here?
A: Its inhibition is 58.4% (active).

Q: For `CC(=O)Nc1ccc(S(=O)(=O)N2CCN(C(=O)c3ccccc3F)CC2)cc1`, which inhibition is on record?
A: The inhibition was 3.67%.

Q: For `Cc1c(S(=O)(=O)NC(C)c2ccccc2)c(=O)n(C)c(=O)n1C` (stereo unspecified), which inhibition is on record?
A: The inhibition was 0.038%.

Q: Which inhibition does the source give for `Oc1ccc(Br)cc1/C=N/Nc1ccccn1` here?
A: The inhibition was 68% (active).

Q: With `COc1cc(/C=C2/C(=O)ON=C2C)ccc1OCc1cccc(F)c1` as the compound, how does the inhibition read?
A: Its inhibition is 52.2% (active).

Q: For `O=C(CSc1ncn[nH]1)Nc1ccc(Br)cc1Br`, which inhibition is on record?
A: The inhibition was -3%.

Q: With `CC(C)NC(=O)/C(C#N)=C\c1ccc(N(C)C)c(Br)c1` as the compound, how does the inhibition read?
A: The inhibition was 61% (active).

Q: With `O=C1C(=O)N(CCCO)C(c2ccccc2)/C1=C(\O)c1ccc(Br)cc1` (stereo unspecified) as the compound, how does the inhibition read?
A: The inhibition was 6.61%.

Q: Which inhibition does the source give for `Oc1ccc(-c2nnc(Nc3ccccc3)c3ccccc23)cc1` here?
A: Its inhibition is -5.13%.

Q: With `CC(C)c1cc(C(=O)N/N=C/C(Br)=C/c2ccccc2)n[nH]1` as the compound, how does the inhibition read?
A: The inhibition was 34.3%.

Q: With `COc1ccc(/C=C(\C#N)C(=O)OCC(=O)N(C)C2CCS(=O)(=O)C2)cc1` (stereo unspecified) as the compound, how does the inhibition read?
A: The inhibition was -18.1%.

Q: For `CCOc1ccc(NC(=O)CCC(=O)N/N=C/c2ccc([N+](=O)[O-])s2)cc1`, which inhibition is on record?
A: Its inhibition is 79.1% (active).

Q: For `NC(=O)C1CCN(C(=O)c2cn(-c3ccccc3)nc2-c2cccnc2)CC1`, which inhibition is on record?
A: Its inhibition is -6.01%.

Q: For `O=C1C(C=NCC2CCCO2)=C(O)c2ccccc21` (stereo unspecified), which inhibition is on record?
A: Its inhibition is 6.49%.

Q: With `CC(=O)N1CCOc2ccc(S(=O)(=O)N3CCN(c4cccc(C(F)(F)F)c4)CC3)cc21` as the compound, how does the inhibition read?
A: Its inhibition is 36.1%.

Q: For `C/C(CC(=O)Nc1cccc(F)c1)=N\NC(=O)C(=O)NC1CCCCC1`, which inhibition is on record?
A: The inhibition was 18.3%.

Q: Which inhibition does the source give for `O=C(NC(=S)Nc1ccccc1N1CCCCC1)c1ccc(F)cc1` here?
A: Its inhibition is 32.5%.

Q: Which inhibition does the source give for `COC(=O)CNC(=O)c1cc(-c2ccncc2)nc2ccccc12` here?
A: The inhibition was 10.9%.

Q: Which inhibition does the source give for `O=C(Nc1cccc(F)c1)NC1CCCCCCC1` here?
A: Its inhibition is 50.3% (active).

Q: Which inhibition does the source give for `OCCN1CCN(c2nnc(-c3ccccc3)c3ccccc23)CC1` here?
A: The inhibition was -13.1%.

Q: For `CC1C(=O)C(C)C(c2ccc(O)cc2)NC1c1ccc(O)cc1` (stereo unspecified), which inhibition is on record?
A: Its inhibition is 0.501%.

Q: With `O=C(NCCc1ccco1)c1nn(Cc2ccccc2)c(=O)c2ccccc12` as the compound, how does the inhibition read?
A: Its inhibition is 8.6%.

Q: With `CCCOc1ccc(CN(CCO)CCO)cc1C(=O)OC` as the compound, how does the inhibition read?
A: Its inhibition is 1.64%.

Q: Which inhibition does the source give for `CCOC(=O)C1=C(C)N(C[C@@H]2CC[C@@H](Cc3ccc(-c4ccccc4)cc3)O2)C(=O)NC1c1ccc([N+](=O)[O-])cc1` (stereo partly specified) here?
A: Its inhibition is 34.6%.

Q: For `O=C(NCc1ccccc1)c1onc(CSc2nc3ccccc3[nH]2)c1C(=O)NCc1ccccc1`, which inhibition is on record?
A: Its inhibition is 6.16%.

Q: For `O=C1NC[C@@H](Cc2ccc(O)cc2)N(CCc2cccc(F)c2)C1=O`, which inhibition is on record?
A: The inhibition was 11.4%.

Q: For `CSc1ncnc2sc(C)c(C)c12`, which inhibition is on record?
A: The inhibition was -2.76%.

Q: With `COc1ccc(CCNC(=O)C2CCCN(Cc3nc(-c4cccc(Cl)c4)oc3C)C2)cc1OC` (stereo unspecified) as the compound, how does the inhibition read?
A: The inhibition was 7.77%.

Q: For `O=C(NCc1ccccc1Cl)C1CCCO1` (stereo unspecified), which inhibition is on record?
A: Its inhibition is 3.86%.

Q: Which inhibition does the source give for `CC(C)=CCC/C(C)=C/C(=O)O` here?
A: Its inhibition is 8.44%.

Q: For `CCOC(=O)C[C@H]1c2ccc(C(F)(F)F)cc2S(=O)(=O)N1c1ccccc1`, which inhibition is on record?
A: Its inhibition is 33.9%.

Q: Which inhibition does the source give for `Nc1ccccc1SC(C[N+](=O)[O-])c1ccccc1` (stereo unspecified) here?
A: Its inhibition is 81.4% (active).

Q: For `Cc1ccccc1-n1nc(SCC(=O)O)sc1=S`, which inhibition is on record?
A: The inhibition was -2.14%.

Q: For `CC(OC(=O)CCCc1c[nH]c2ccccc12)C(=O)Nc1ccc(S(N)(=O)=O)cc1` (stereo unspecified), which inhibition is on record?
A: Its inhibition is 11.1%.

Q: For `CC(C)S(=O)(=O)c1csc(NC(=O)Nc2ccc(Cl)cc2)c1Cl`, which inhibition is on record?
A: The inhibition was 22.2%.

Q: For `C=CCOc1ccc(/C=C2/C(=O)ON=C2C)cc1OCC`, which inhibition is on record?
A: Its inhibition is 22.6%.

Q: Which inhibition does the source give for `O=C1c2ccccc2S(=O)(=O)N1CC(O)Cn1c2ccccc2c2ccccc21` (stereo unspecified) here?
A: Its inhibition is 84.5% (active).

Q: For `COc1cc(CC(=O)N/N=C/c2ccccc2)c([N+](=O)[O-])cc1OC`, which inhibition is on record?
A: The inhibition was 4.64%.

Q: Which inhibition does the source give for `Cc1ccccc1CSc1nnc(Cn2c(=O)sc3ccccc32)n1C` here?
A: The inhibition was 18.7%.

Q: With `CCN(CC)C(=O)CSc1nc2ccccc2n1CC(=O)N1CCN(c2ccccc2OC)CC1` as the compound, how does the inhibition read?
A: The inhibition was 12.6%.

Q: For `Cc1ccc(C2CC(=O)NC(SCC(=O)OCc3ccccc3)=C2C#N)o1` (stereo unspecified), which inhibition is on record?
A: Its inhibition is 59.1% (active).

Q: Which inhibition does the source give for `Cc1cccc(/C=N/NC(=O)CNc2cccc3ccccc23)n1` here?
A: Its inhibition is 17.8%.

Q: For `Cc1c(Br)ccc(NC(=O)COc2ccccc2C(N)=O)c1C`, which inhibition is on record?
A: The inhibition was 3.99%.

Q: Which inhibition does the source give for `Cc1cc2ncn(CCCCOc3ccccc3)c2cc1C` here?
A: The inhibition was 51.5% (active).

Q: Which inhibition does the source give for `CC(=O)COc1ccc2c(-c3ccccc3)cc(=O)oc2c1` here?
A: Its inhibition is -1.93%.

Q: For `CC(=O)N1c2ccc(S(=O)(=O)N3CCCC(C(=O)Nc4cccc(F)c4)C3)cc2CC1C` (stereo unspecified), which inhibition is on record?
A: The inhibition was 19.4%.

Q: With `Cc1ccc(S(=O)(=O)NC(C)C(=O)NCc2ccc(Cl)cc2)cc1` (stereo unspecified) as the compound, how does the inhibition read?
A: Its inhibition is -2.23%.

Q: With `O=C(CC(O)(C(F)(F)F)C(F)(F)F)Nc1ccc(Cl)c(Cl)c1` as the compound, how does the inhibition read?
A: Its inhibition is 90.6% (active).

Q: With `COc1ccc(NC(=O)CSc2nc(NS(=O)(=O)c3ccc(C)cc3)cc(=O)[nH]2)cc1` as the compound, how does the inhibition read?
A: The inhibition was 2.94%.

Q: Which inhibition does the source give for `Oc1ccc2ccccc2c1C=Nc1ccccc1` here?
A: The inhibition was 53.2% (active).

Q: Which inhibition does the source give for `Cc1cc(C(=O)COc2ccccc2Cl)c(C)n1C1CC1` here?
A: The inhibition was 38.7%.
